# Compounds without any hit were thinned out: in the full panel of roughly 83,000, 20% have a hit.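 In brief: 96-well plates, 48 h treatment, single concentration, percent growth endpoint.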 Calls of active or inactive are those of the source. How the source made its calls: active means growth percent below 10; inactive means the rest.
# Tested on: OVCAR-3 ovarian
# Assay: NCI-60 one-dose screen, 48 h (100 = growth as untreated, 0 = no growth, -100 = all killed)
# Settings: 10 µM unless noted
row,SMILES,growth
1,Nc1ccc(F)c(Cl)c1F,111% (inactive)
2,COc1ccc(Br)c2c1C(=O)CC2,103% (inactive)
3,Oc1cccnc1CN1CCCC1,117% (inactive)
4,CC(C)(CC(=O)O)CC(=O)O,105% (inactive)
5,CN=S(=O)(OCCCCCOS(=O)(=NC)c1ccc(C)cc1)c1ccc(C)cc1 (stereo not given),104% (inactive)
6,NC(CO)(CO)c1ccccc1,97.5% (inactive)
7,CC1CC2C3CCC4=CC(=O)CCC4(C)C3CCC2(C)C1(O)C(=O)CO (stereo not given),132% (inactive)
8,CC(c1ccccc1)N1C(=O)CSC1=S (stereo not given),-13.1% (active)
9,CN1CCN(C(=S)S)CC1,115% (inactive)
10,Nc1ncnc(Nc2ccccc2)n1,117% (inactive)
11,O=c1cc(C(F)(F)F)[nH]c(=S)[nH]1,120% (inactive)
12,CCOC(=O)c1c(C)[nH]c(C)c1C=O,112% (inactive)
13,CCOP(=O)(NC(c1ccccc1)c1ccccc1)OCC,112% (inactive)
14,CC(C)(C)[Si](C)(C)OCC1OC(n2cnc3c(N)ncnc32)CC1OS(C)(=O)=O (stereo not given),104% (inactive)
15,Nc1nc(Cl)cc(Cl)n1,111% (inactive)
16,C=C(C)COc1ccc(C(C)(C)C)cc1,102% (inactive)
17,Nc1ccc2c(c1)Cc1cc(N)c(N)cc1-2,112% (inactive)
18,Clc1ccc(C(SCc2ccccc2)SCc2ccccc2)cc1,90.1% (inactive)
19,O=[N+]([O-])c1ccc(-c2nc(N(CCO)CCO)c3ccccc3n2)o1,-34.3% (active)

row,SMILES,growth
1,CCNC(=O)OCCc1c2ccccc2nc2ccccc12,109% (inactive)
2,C=C(OC(C)=O)c1ccccc1,112% (inactive)
3,O=C(OCc1ccccc1)n1nnc2ccccc21,106% (inactive)
4,Cc1ccc2nc(N)nnc2c1,92.7% (inactive)
5,CC(=O)NC(CCC(=O)c1ccccc1)C(=O)O (stereo not given),107% (inactive)
6,CCOC(=O)/C(C#N)=C\c1c[nH]c2ccccc12,103% (inactive)
7,CCN(C(=O)Nc1ccccc1Cl)c1ccccc1,116% (inactive)
8,Nc1cc2ccccc2c(O)c1O,-39.9% (active)
9,NC(CSSCC(N)C(=O)O)C(=O)O (stereo not given),4.66% (active)
10,COc1cc(C(=O)N2CCN(c3ccccc3)CC2)c2ccccc2n1,-33.5% (active)
11,Cc1ccc(C)c(CCO)c1,101% (inactive)
12,S=c1nc2[nH]c3ccccc3c2n[nH]1,88.6% (inactive)
13,NCCCN1CCCC1=O,112% (inactive)
14,Cc1c(Cl)cccc1N=C=S,102% (inactive)
15,O=[n+]1ccn([O-])c2ccccc21,101% (inactive)
16,Nc1ncnc2c1ncn2C1OC(CO)C2OC21 (stereo not given),106% (inactive)
17,CCOc1ccc2c(c1)c(C)cc(C)[n+]2CC,76.2% (inactive)
18,Cc1ccc(S(N)(=O)=O)cc1Cl,115% (inactive)
19,O=C1C=Cc2ccccc2/C1=C/c1[nH]c(=O)[nH]c1O,-32.3% (active)

# Tested on: HS 578T breast
# Assay: as above
# Settings: 10 µM unless noted
row,SMILES,growth
1,Nc1ccc(F)c(Cl)c1F,96.4% (inactive)
2,COc1ccc(Br)c2c1C(=O)CC2,140% (inactive)
3,CC(C)(CC(=O)O)CC(=O)O,111% (inactive)
4,CN=S(=O)(OCCCCCOS(=O)(=NC)c1ccc(C)cc1)c1ccc(C)cc1 (stereo not given),90.1% (inactive)
5,NC(CO)(CO)c1ccccc1,95.5% (inactive)
6,CC(c1ccccc1)N1C(=O)CSC1=S (stereo not given),81.3% (inactive)
7,Nc1ncnc(Nc2ccccc2)n1,102% (inactive)
8,CCOC(=O)c1c(C)[nH]c(C)c1C=O,98.9% (inactive)
9,CC(C)(C)[Si](C)(C)OCC1OC(n2cnc3c(N)ncnc32)CC1OS(C)(=O)=O (stereo not given),89.8% (inactive)
10,Nc1nc(Cl)cc(Cl)n1,113% (inactive)
11,Nc1ccc2c(c1)Cc1cc(N)c(N)cc1-2,106% (inactive)
12,Clc1ccc(C(SCc2ccccc2)SCc2ccccc2)cc1,93.4% (inactive)
13,O=[N+]([O-])c1ccc(-c2nc(N(CCO)CCO)c3ccccc3n2)o1,-41.8% (active)
14,CCNC(=O)OCCc1c2ccccc2nc2ccccc12,90.2% (inactive)
15,C=C(OC(C)=O)c1ccccc1,90.7% (inactive)
16,O=C(OCc1ccccc1)n1nnc2ccccc21,107% (inactive)
17,Cc1ccc2nc(N)nnc2c1,93.3% (inactive)
18,CCN(C(=O)Nc1ccccc1Cl)c1ccccc1,102% (inactive)
19,Nc1cc2ccccc2c(O)c1O,81.7% (inactive)
20,NC(CSSCC(N)C(=O)O)C(=O)O (stereo not given),50.3% (inactive)
21,Cc1ccc(C)c(CCO)c1,105% (inactive)
22,S=c1nc2[nH]c3ccccc3c2n[nH]1,80.2% (inactive)
23,NCCCN1CCCC1=O,109% (inactive)
24,Cc1c(Cl)cccc1N=C=S,109% (inactive)
25,Nc1ncnc2c1ncn2C1OC(CO)C2OC21 (stereo not given),98.9% (inactive)
26,CCOc1ccc2c(c1)c(C)cc(C)[n+]2CC,104% (inactive)
27,O=C1C=Cc2ccccc2/C1=C/c1[nH]c(=O)[nH]c1O,-6.84% (active)

# From PubChem BioAssay (NCI)
